The target of the first test is Macrophage colony-stimulating factor 1 receptor (Homo sapiens) (UniProt P07333). As to conditions: at 1 µM.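 Also: mean inhibition of FMS, from the GSK PKIS screening set.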
Sequence of Macrophage colony-stimulating factor 1 receptor (Homo sapiens) (P07333 whole entry): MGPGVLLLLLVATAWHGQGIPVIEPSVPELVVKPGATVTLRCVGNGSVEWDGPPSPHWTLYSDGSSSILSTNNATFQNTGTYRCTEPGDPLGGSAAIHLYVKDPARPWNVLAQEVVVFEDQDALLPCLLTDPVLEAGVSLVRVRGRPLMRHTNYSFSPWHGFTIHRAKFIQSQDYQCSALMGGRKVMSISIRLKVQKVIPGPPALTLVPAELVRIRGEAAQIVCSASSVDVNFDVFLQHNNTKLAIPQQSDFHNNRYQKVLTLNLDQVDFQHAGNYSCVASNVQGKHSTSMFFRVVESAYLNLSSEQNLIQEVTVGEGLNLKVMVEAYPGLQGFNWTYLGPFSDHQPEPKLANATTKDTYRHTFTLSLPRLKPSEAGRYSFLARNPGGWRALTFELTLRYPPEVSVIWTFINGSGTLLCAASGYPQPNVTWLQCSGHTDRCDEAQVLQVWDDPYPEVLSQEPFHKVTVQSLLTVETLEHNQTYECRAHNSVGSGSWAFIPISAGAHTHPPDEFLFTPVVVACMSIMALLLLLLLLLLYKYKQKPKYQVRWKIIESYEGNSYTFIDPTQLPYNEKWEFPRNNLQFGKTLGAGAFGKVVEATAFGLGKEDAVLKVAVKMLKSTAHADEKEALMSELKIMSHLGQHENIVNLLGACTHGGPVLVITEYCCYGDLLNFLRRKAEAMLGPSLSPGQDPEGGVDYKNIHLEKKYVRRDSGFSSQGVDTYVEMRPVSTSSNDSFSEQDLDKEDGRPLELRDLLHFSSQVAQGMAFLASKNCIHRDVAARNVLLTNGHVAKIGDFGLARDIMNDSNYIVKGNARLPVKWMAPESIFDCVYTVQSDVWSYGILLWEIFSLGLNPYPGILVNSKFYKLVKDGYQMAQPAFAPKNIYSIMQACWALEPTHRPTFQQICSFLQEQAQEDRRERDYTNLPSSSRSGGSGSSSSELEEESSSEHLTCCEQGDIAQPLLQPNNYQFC
As for `Fc1ccc(-c2c(-c3ccncc3)nc3n2CCS3)cc1`, the inhibition came to 1.37%.
On the same count and under the same terms, the figure for `C/C(Nc1ccc(S(N)(=O)=O)cc1)=C1/C(=O)Nc2ccccc21` is 50.6%; for `C[C@@H](Oc1cc(-n2cnc3ccc(OC4CCN(C)CC4)cc32)sc1C(N)=O)c1ccccc1Cl` it is 16.3%.
Take `CCS(=O)(=O)c1ccc(OC)c(Nc2ncc(-c3ccccc3Cl)o2)c1`: the inhibition was 40.3%.
Turning to `COc1cc(N2CCN(C(C)C)CC2)ccc1Nc1nc(Nc2ccc(F)cc2C(=O)NC[C@@H](O)CO)c2cc[nH]c2n1`, the inhibition is 0.02%.
As for `Cc1nnc(-c2ccc(C)c(-c3ccc(C(=O)NCc4ccc(Cl)cc4)cc3)c2)o1`, the inhibition was found to be 0.83%.
The same measure, in the same setting: next, `COc1ccc2ncn(-c3cc(O[C@H](C)c4ccccc4Cl)c(C(N)=O)s3)c2c1`: 14.4%; `COc1cc(Nc2ncc3c(C)nc(-c4cccc(Oc5ccccc5)c4)n3n2)cc(OC)c1OC`: 22.3%; `CN(C)CCCNc1nccc(-c2c(-c3ccc(F)cc3)nn3cc(C(F)(F)F)ccc23)n1`: 2.47%.
Same read-out and setting: next, `CS(=O)(=O)CCNCc1ccc(-c2ccc3ncnc(Nc4ccc(OCc5ccccc5)c(Br)c4)c3c2)o1`: 6.06%; `COc1cc2ncn(-c3cc(OCCc4ccccc4)c(C(N)=O)s3)c2cc1OC`: 4.7%; `O=C(NCC1CC1)c1ccc(-c2cccc(C(=O)NC3CC3)c2)cc1`: 5.35%.
Still for that read-out and setting: the figure for `CN1CCN(CCCNc2nc3ccc(Oc4ccc(NC(=O)Nc5cc(C(F)(F)F)ccc5F)cc4)cc3[nH]2)CC1` is 17.3%.
For `CN(C)c1ccc2c(c1)/C(=C/Nc1ccc(S(N)(=O)=O)cc1)C(=O)N2`, the inhibition turned out to be 18.8%.
Still for that read-out and setting: the figure for `Clc1ccc(CNc2nccc(-c3cnn4ncccc34)n2)cc1` is 10.5%.
The same measure, in the same setting: next, `COc1cccc(-n2cnc3c(N/N=C/c4ccncc4)ncnc32)c1`: 24.9%; `c1ccc(-c2n[nH]cc2-c2ccnc(-c3ccc(OCCN4CCOCC4)cc3)c2)nc1`: 8.98%.
On the same count and under the same terms, next, `COc1cc2ncn(-c3cc(OCc4cccs4)c(C(N)=O)s3)c2cc1OC`: 11.7%.
With `CNC(=O)c1cncc(/C=C/c2c(C)cccc2C)c1`, the inhibition was 44.4%.
Still for that read-out and setting: next, `COc1cc(C)c(N(C)C(=O)CN(C)C)cc1Nc1nc(Nc2cccc(F)c2C(N)=O)c2cc[nH]c2n1`: 4.04%.
Still for that read-out and setting: next, `C#Cc1cccc(Nc2ncnc3ccc(OCCCCNCCS(C)(=O)=O)cc23)c1`: 2.93%; `COC(=O)Nc1nc2ccc(Sc3ccc(NC(=O)Nc4cc(C(F)(F)F)ccc4F)cc3)cc2[nH]1`: 3.42%; `CCc1nccc2c1nc(-c1nonc1N)n2CC`: 1.95%.
The same measure, in the same setting: next, `COc1cc(Nc2ncc3c(C)nc(-c4cccc(C(F)(F)F)c4)n3n2)cc(OC)c1OC`: 79.8%; `O=C1Nc2ccc(I)cc2C1=Cc1cc(Br)c(O)c(Br)c1`: 5.58%; `COc1cc2ncn(-c3cc(OCc4ccccc4C(F)(F)F)c(C(C)=O)s3)c2cc1OC`: 10.8%.
Turning to `O=C(Nc1ccc(Oc2ccc3[nH]c(NC(=O)c4ccccc4)nc3c2)cc1)Nc1cc(C(F)(F)F)ccc1F`, the inhibition is 48.1%.
The same measure, in the same setting: the figure for `c1ccc(Oc2ccc(Nc3ncc(-c4ccccc4)o3)cc2)cc1` is 2.76%; for `Fc1ccc(-c2ncn(CCCN3CCOCC3)c2-c2ccncc2)cc1` it is 1.37%; for `CCS(=O)(=O)c1ccc(OC)c(Nc2ncc(-c3cccc(-c4ccccc4F)c3)o2)c1` it is 27.2%.
On the same count and under the same terms, the figure for `Fc1ccc(-c2nc3n(c2-c2ccncc2)CCS3)cc1` is 1.38%; for `C[C@@H](Oc1cc(-n2cnc3ccc(OCC4CCN(C)CC4)cc32)sc1C(N)=O)c1ccccc1Cl` it is 17.9%; for `FC(F)(F)c1cccc(Nc2nccc(-c3cnn4nc(-c5ccccc5)ccc34)n2)c1` it is 16.4%.

The target in a further test is Tyrosine-protein kinase Fyn (Homo sapiens) (UniProt P06241). As to conditions: at 0.1 µM.
Sequence of Tyrosine-protein kinase Fyn (Homo sapiens) (P06241 2-537 limits assumed): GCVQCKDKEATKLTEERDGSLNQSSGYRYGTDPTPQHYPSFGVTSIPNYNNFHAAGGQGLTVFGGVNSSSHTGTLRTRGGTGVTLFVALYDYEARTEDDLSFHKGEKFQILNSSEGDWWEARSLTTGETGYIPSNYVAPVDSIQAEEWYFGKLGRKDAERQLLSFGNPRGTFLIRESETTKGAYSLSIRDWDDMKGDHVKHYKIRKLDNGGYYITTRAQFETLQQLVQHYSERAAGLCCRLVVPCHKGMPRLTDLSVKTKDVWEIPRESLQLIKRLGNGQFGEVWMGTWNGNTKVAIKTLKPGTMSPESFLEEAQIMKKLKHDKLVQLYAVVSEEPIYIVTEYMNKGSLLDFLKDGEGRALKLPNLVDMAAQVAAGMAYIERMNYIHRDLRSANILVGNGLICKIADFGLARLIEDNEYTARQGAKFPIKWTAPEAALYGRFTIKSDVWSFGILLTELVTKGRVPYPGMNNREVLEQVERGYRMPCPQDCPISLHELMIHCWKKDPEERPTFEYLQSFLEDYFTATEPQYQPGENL
In the case of `Fc1ccc(-c2c(-c3ccncc3)nc3n2CCS3)cc1`, the inhibition was -3.03%.
Still for that read-out and setting: next, `C/C(Nc1ccc(S(N)(=O)=O)cc1)=C1/C(=O)Nc2ccccc21`: 1.2%.
With `C[C@@H](Oc1cc(-n2cnc3ccc(OC4CCN(C)CC4)cc32)sc1C(N)=O)c1ccccc1Cl`, the inhibition is -3.18%.
For the compound `CCS(=O)(=O)c1ccc(OC)c(Nc2ncc(-c3ccccc3Cl)o2)c1`, the inhibition is 2.29%.
Take `COc1cc(N2CCN(C(C)C)CC2)ccc1Nc1nc(Nc2ccc(F)cc2C(=O)NC[C@@H](O)CO)c2cc[nH]c2n1`: the inhibition was 0.03%.
Regarding `Cc1nnc(-c2ccc(C)c(-c3ccc(C(=O)NCc4ccc(Cl)cc4)cc3)c2)o1`, the inhibition was -2.42%.
Same read-out and setting: the figure for `COc1ccc2ncn(-c3cc(O[C@H](C)c4ccccc4Cl)c(C(N)=O)s3)c2c1` is -4.31%; for `COc1cc(Nc2ncc3c(C)nc(-c4cccc(Oc5ccccc5)c4)n3n2)cc(OC)c1OC` it is 1.2%; for `CN(C)CCCNc1nccc(-c2c(-c3ccc(F)cc3)nn3cc(C(F)(F)F)ccc23)n1` it is -2.36%.
Turning to `CS(=O)(=O)CCNCc1ccc(-c2ccc3ncnc(Nc4ccc(OCc5ccccc5)c(Br)c4)c3c2)o1`, the inhibition is -0.04%.
Consider `COc1cc2ncn(-c3cc(OCCc4ccccc4)c(C(N)=O)s3)c2cc1OC`, for which the inhibition is 2.91%.
As for `O=C(NCC1CC1)c1ccc(-c2cccc(C(=O)NC3CC3)c2)cc1`, the inhibition came to 1.58%.
Still for that read-out and setting: next, `CN1CCN(CCCNc2nc3ccc(Oc4ccc(NC(=O)Nc5cc(C(F)(F)F)ccc5F)cc4)cc3[nH]2)CC1`: -4.47%; `CN(C)c1ccc2c(c1)/C(=C/Nc1ccc(S(N)(=O)=O)cc1)C(=O)N2`: 2.68%; `Clc1ccc(CNc2nccc(-c3cnn4ncccc34)n2)cc1`: -1.29%.
Still for that read-out and setting: next, `COc1cccc(-n2cnc3c(N/N=C/c4ccncc4)ncnc32)c1`: -0.06%; `COc1ccc2cc(-c3c(-c4ccncc4)nc(-c4ccc([S+](C)[O-])cc4C)n3C)ccc2c1` (configuration not stated): 1.51%.
The same measure, in the same setting: the figure for `c1ccc(-c2n[nH]cc2-c2ccnc(-c3ccc(OCCN4CCOCC4)cc3)c2)nc1` is -0.84%; for `COc1cc2ncn(-c3cc(OCc4cccs4)c(C(N)=O)s3)c2cc1OC` it is -2.3%; for `CNC(=O)c1cncc(/C=C/c2c(C)cccc2C)c1` it is 0.61%.
As for `COc1cc(C)c(N(C)C(=O)CN(C)C)cc1Nc1nc(Nc2cccc(F)c2C(N)=O)c2cc[nH]c2n1`, the inhibition was -3.95%.
With `C#Cc1cccc(Nc2ncnc3ccc(OCCCCNCCS(C)(=O)=O)cc23)c1`, the inhibition was -1.92%.
On the same count and under the same terms, the figure for `COC(=O)Nc1nc2ccc(Sc3ccc(NC(=O)Nc4cc(C(F)(F)F)ccc4F)cc3)cc2[nH]1` is -1.41%.
The same measure, in the same setting: the figure for `CCc1nccc2c1nc(-c1nonc1N)n2CC` is 2.96%.
As for `COc1cc(Nc2ncc3c(C)nc(-c4cccc(C(F)(F)F)c4)n3n2)cc(OC)c1OC`, the inhibition came to 6.79%.
As to `O=C1Nc2ccc(I)cc2C1=Cc1cc(Br)c(O)c(Br)c1`, the inhibition stood at 3%.
Still for that read-out and setting: the figure for `COc1cc2ncn(-c3cc(OCc4ccccc4C(F)(F)F)c(C(C)=O)s3)c2cc1OC` is 1.85%; for `O=C(Nc1ccc(Oc2ccc3[nH]c(NC(=O)c4ccccc4)nc3c2)cc1)Nc1cc(C(F)(F)F)ccc1F` it is 3.06%; for `c1ccc(Oc2ccc(Nc3ncc(-c4ccccc4)o3)cc2)cc1` it is 0.57%.
On the same count and under the same terms, next, `Fc1ccc(-c2ncn(CCCN3CCOCC3)c2-c2ccncc2)cc1`: -0.55%; `CCS(=O)(=O)c1ccc(OC)c(Nc2ncc(-c3cccc(-c4ccccc4F)c3)o2)c1`: 47.1%.
Still for that read-out and setting: the figure for `Fc1ccc(-c2nc3n(c2-c2ccncc2)CCS3)cc1` is 0.03%; for `C[C@@H](Oc1cc(-n2cnc3ccc(OCC4CCN(C)CC4)cc32)sc1C(N)=O)c1ccccc1Cl` it is 4.31%; for `FC(F)(F)c1cccc(Nc2nccc(-c3cnn4nc(-c5ccccc5)ccc34)n2)c1` it is 0.72%.

(Values after ChEMBL document CHEMBL1961873, “Compounds: GSK PKIS; Assays: Nanosyn kinase panel” (2012).)
